Source: PubChem (National Center for Advancing Translational Sciences (NCATS))
In the library only some 6.9% were active in any assay of this set; here they are far more common.
ASM inhibitor – Inhibitors of Secretory Acid Sphingomyelinase (S-ASM): qHTS; Sphingomyelin phosphodiesterase (Homo sapiens), P17405; placental ASM, HMU-PC fluorogenic substrate, 60 min; Potency, µM (series often up to 57.5 µM), usual class: inhibitors; hit rate 0.006% among 340,000
Target sequence (P17405 47-631 limits assumed): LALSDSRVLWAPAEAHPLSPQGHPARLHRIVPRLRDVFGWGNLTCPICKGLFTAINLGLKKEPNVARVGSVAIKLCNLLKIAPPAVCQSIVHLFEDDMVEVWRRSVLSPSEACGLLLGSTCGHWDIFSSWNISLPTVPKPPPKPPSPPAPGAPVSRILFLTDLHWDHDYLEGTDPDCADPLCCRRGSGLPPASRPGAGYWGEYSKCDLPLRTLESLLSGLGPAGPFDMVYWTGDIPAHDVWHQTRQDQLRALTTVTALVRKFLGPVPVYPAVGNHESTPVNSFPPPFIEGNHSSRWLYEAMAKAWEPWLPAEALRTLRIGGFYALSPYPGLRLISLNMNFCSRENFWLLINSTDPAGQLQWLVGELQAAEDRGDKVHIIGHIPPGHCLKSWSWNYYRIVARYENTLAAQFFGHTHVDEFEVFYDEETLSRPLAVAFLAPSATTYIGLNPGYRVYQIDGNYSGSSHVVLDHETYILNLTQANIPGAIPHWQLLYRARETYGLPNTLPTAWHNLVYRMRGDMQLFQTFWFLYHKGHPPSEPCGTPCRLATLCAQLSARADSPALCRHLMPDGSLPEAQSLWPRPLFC
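Fluorescence read-out (Ex 386 nm, Em 447 nm) after stopping the reaction at pH 10. Enzyme: ASM from human placenta; substrate HMU-PC0, 9 uM final; 60 min, 37 °C. Compound preincubation 10 min, ambient temperature.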
MCF10A rereplic – A quantitative high throughput screen for small molecules that induce DNA re-replication in MCF 10a normal breast cells; hit rate 2.9% among 350,000; AID 624296, 2012; Potency, µM (series often up to 46.1 µM), most hits filed as activators; MCF 10A DNA re-replication, Hoechst nuclear intensity, 48 h; also: nearly all actives have a fitted effect of over 50% in size
Giardia kill – Small Molecules that selectively kill Giardia lamblia: qHTS | AID 540267, 2011 | activity change, % at 7.66 µM, hits read low | hit rate 0.15% among 340,000 | Giardia lamblia trophozoite viability; in the data active = activity change below about -80%; inconclusive = between about -30% and that limit;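 also: parasites exposed to compound for two days anaerobically before the ATP read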
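Giardia lamblia trophozoites (100 cells/well) were incubated with compounds for 48 h at 37 deg C under anaerobic conditions. Viability was read as ATP content by one-step luminescence after 15-30 min at room temperature.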
KB-V1 cytotox – qHTS assay for MDR1-selective chemotherapeutics: Primary screen using the drug-selected MDR subline cells KB-V1. Potency, µM (titrated, usually from 46.1 µM), most hits filed as cytotoxic. hit rate 3.4% among 400,000. KB-V1 MDR cells viability, CellTiter-Glo, 72 h; also: nearly all actives have a fitted effect of over 60% in size
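qHTS viability screen in drug-selected KB-V1 MDR cells: 72 h compound treatment at 37 degrees C, ATP luminescence end point.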
SW480 rereplic – A quantitative high throughput screen for small molecules that induce DNA re-replication in SW480 colon adenocarcinoma cells; SW480 DNA re-replication, Hoechst DNA content imaging, 48 h; Potency, µM (series often up to 46.1 µM), most hits filed as activators; hit rate 1.8% among 340,000; AID 624297, 2012; also: nearly all actives have a fitted effect of over 55% in size
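Treated cells incubate 48 hr (37 C, 5% CO2), are stained 40 min with Hoechst, and nuclear fluorescence is enumerated; a rise in nuclei with high DNA signal marks re-replication.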
KB-3-1 cytotox – qHTS assay for MDR1-selective chemotherapeutics: Primary screen using the parental adenocarcinoma cell KB-3-1; Potency, µM (top dose mostly 46.1 µM), most hits filed as cytotoxic; KB-3-1 viability, CellTiter-Glo ATP luminescence, 72 h; hit rate 1.4% among 400,000; also: nearly all actives have a fitted effect of over 60% in size
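KB-3-1 parental drug-naive adenocarcinoma cells in DMEM/10% FBS, incubated 72 h at 37 C with pin-transferred compounds across a concentration series. Viability by CellTiter-Glo luminescence; concentration-response curves fitted after normalization.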
Each line names hits and unclear results; the compound was inactive in the other large screens; ! = a repeat was not active. Unless noted, calls follow the shape of the dose curve; as a rule, active = well fitted curve in the direction sought with a large enough effect; inconclusive = small, poorly fitted or top-dose-only effect, or another doubt; inactive = no such curve, though single readings can be large; an effect the other way counts as inactive or inconclusive.

CC(=O)Nc1ccc2cc3ccc(NC(C)=O)cc3nc2c1	KB-3-1 cytotox 23.1µM
COc1ccc(CCC(C)NCC2CCCCC2)cc1 (configuration not stated)	MCF10A rereplic inconclusive, KB-V1 cytotox 20.6µM, SW480 rereplic inconclusive, KB-3-1 cytotox inconclusive
O=[N+]([O-])c1cccc(S(=O)(=O)N2CCN(c3nc(-c4cccs4)nc4ccccc34)CC2)c1	none (no result: ASM inhibitor, MCF10A rereplic, SW480 rereplic)
O=C(Nc1ccc(CN2CCOCC2)cc1)c1ccco1	none
CCc1c(C)c2ccc(OCC(=O)N(C)C)c(C)c2oc1=O	KB-V1 cytotox 10µM
CCOC(=O)C(NC(=O)CCl)(Nc1sc(C)c(CC)c1C#N)C(F)(F)F (configuration not stated)	MCF10A rereplic inconclusive, KB-V1 cytotox inconclusive, SW480 rereplic 16µM
CC1CCN(S(=O)(=O)c2ccc(C(=O)Nc3ccccc3-c3nc4ccccc4[nH]3)cc2)CC1	KB-V1 cytotox 16µM, KB-3-1 cytotox inconclusive
Clc1ccc(CN2CCCCCC2)cc1	none
CCCCNc1c(-c2ccc(OC)c(SC3CCCCC3)c2)nc2ccc(Cl)cn12	MCF10A rereplic 21µM
Cc1ccc(Cl)cc1NC(=O)c1ccccc1OCC(=O)Nc1ccc(Cl)cc1	MCF10A rereplic 9.2µM
COc1ccccc1-c1cn[nH]c1-c1ccc(OCc2ccccc2)cc1O	MCF10A rereplic 23.1µM, SW480 rereplic inconclusive, KB-3-1 cytotox inconclusive
Cc1ccc(OCCCNC2CCCC2)cc1	none
CCc1nnc(NC(=O)c2ccc(Br)c(S(=O)(=O)N3CCOCC3)c2)s1	KB-V1 cytotox inconclusive
O=C(NNS(=O)(=O)c1ccc(F)cc1)c1ccccc1F	SW480 rereplic 18µM
c1coc(C2Nc3ccccc3C3OCCC23)c1 (configuration not stated)	none
Cc1nc2sc(C(=O)O)c(N)c2c2c1COC(C)(C)C2	none
O=c1[nH]nc(-c2ccc(NCCO)c([N+](=O)[O-])c2)c2ccccc12	none
CCOC(=O)[C@H]1[C@H]2COc3ccc(Cl)cc3[C@@H]2N2C(=O)c3cc(F)c(F)cc3NC(=O)[C@@]12C	KB-V1 cytotox inconclusive, KB-3-1 cytotox 23µM
COc1ccc(CCN2C(=O)NC(NC(=O)c3ccccc3OC)(C(F)(F)F)C2=O)cc1OC (configuration not stated)	none (no result: ASM inhibitor, MCF10A rereplic, Giardia kill, SW480 rereplic)
Cc1ccc(-c2nnn(CC(=O)N(c3ccc4c(c3)OCCO4)C(C(=O)NCC3CCCO3)c3ccc(F)cc3)n2)o1 (configuration not stated)	MCF10A rereplic inconclusive, SW480 rereplic 16.4µM
O=C(CCCOc1ccc(Cl)cc1Cl)Nc1cccnc1	KB-V1 cytotox 18µM
COc1ccc2[nH]c(C)c(CCNC(=S)Nc3cc(C)ccc3C)c2c1	MCF10A rereplic inconclusive, SW480 rereplic 16µM
COc1cc(OC)c(NC(=O)c2cc3ccccc3cc2O)cc1Cl	MCF10A rereplic 21µM, KB-V1 cytotox inconclusive, KB-3-1 cytotox inconclusive
O=C(COCc1cc(-c2ccc(F)cc2)on1)Nc1cc(Cl)cc(Cl)c1	none (no result: ASM inhibitor, MCF10A rereplic, Giardia kill, SW480 rereplic)
COCc1c(C(=O)OC/C(O)=C(\C#N)c2nc3ccccc3[nH]2)oc2ccccc12	none
CCOC(=O)c1cc(Br)c(=O)n2ccccc12	KB-V1 cytotox 15µM
CCc1cccc(NC(=O)Cn2c(=O)n(CC3CCC(C(=O)NCCc4ccccc4)CC3)c(=O)c3ccccc32)c1 (configuration not stated)	KB-3-1 cytotox 15µM (no result: ASM inhibitor, MCF10A rereplic, Giardia kill, SW480 rereplic)
CC(C)C(OC(=O)C1=Cc2ccccc2OC1)C(=O)NCC1CCCO1 (configuration not stated)	MCF10A rereplic 16.4µM
O=C(Nc1ccc2oc(-c3ccccc3)nc2c1)c1ccncc1	KB-V1 cytotox 8.2µM, KB-3-1 cytotox inconclusive
COc1ccc2c(-c3cc4ccc(OCc5ccc(F)cc5)cc4oc3=O)cc(=O)oc2c1	MCF10A rereplic 1.84µM, KB-V1 cytotox 8.2µM, KB-3-1 cytotox 7.31µM
COCCn1c(SCC(=O)Nc2ccc(S(N)(=O)=O)cc2)nc2ccccc21	MCF10A rereplic inconclusive
CC(=O)OC[C@H]1O[C@@H](n2ncc(=O)[nH]c2=O)[C@H](OC(C)=O)[C@@H]1OC(C)=O	KB-V1 cytotox 8.2µM, SW480 rereplic inconclusive, KB-3-1 cytotox 3.3µM
Cc1ccc(C)c(Cn2c(=O)n(-c3ccc(Cl)cc3)c(=O)c3c(C)c(C)sc32)c1	none (no result: ASM inhibitor, MCF10A rereplic, Giardia kill, SW480 rereplic)
CCOc1ccc(C2CC(=O)Nc3c2c(=O)nc(SCc2ccccc2C)n3C)cc1OC (configuration not stated)	none (no result: ASM inhibitor, MCF10A rereplic, Giardia kill, SW480 rereplic)
CN1/C(=C\C=[N+](C)c2ccccc2)C(C)(C)c2ccccc21	KB-3-1 cytotox 3.3µM
COc1ccccc1CN1CCC(CNS(=O)(=O)c2cc(-c3cc(C)no3)ccc2C)CC1	none
CCOC(=O)C1CCCN(C(=O)CCS(=O)(=O)c2cc3c(cc2Cl)NC(=O)CO3)C1 (configuration not stated)	none (no result: ASM inhibitor, MCF10A rereplic, Giardia kill, SW480 rereplic)
FC(F)(F)c1nc2ccccc2n2c(-c3ccc(Cl)cc3Cl)nnc12	KB-V1 cytotox inconclusive, SW480 rereplic inconclusive, KB-3-1 cytotox 18µM
Cc1ccc(Cl)cc1NC(=O)CSC1=Nc2ccccc2C2=NC(Cc3ccccc3)C(=O)N12 (configuration not stated)	none (no result: ASM inhibitor, MCF10A rereplic, Giardia kill, SW480 rereplic)
O=C(CSc1nc(-c2ccc(F)cc2)cc(C(F)(F)F)n1)NCCc1ccccc1	none (no result: ASM inhibitor, MCF10A rereplic, Giardia kill, SW480 rereplic)
CN(C)C(=O)c1ccc2c(c1[N+](=O)[O-])C(=O)c1ccccc1C2=O	MCF10A rereplic inconclusive, KB-V1 cytotox inconclusive (no result: SW480 rereplic)
CCN1CCN(Cc2ccc(NC(=O)c3cc(NC(=O)c4cncc(-c5cccs5)c4)cc(OC)c3)cc2C(F)(F)F)CC1	ASM inhibitor inconclusive, MCF10A rereplic 23.1µM, KB-V1 cytotox 18.4µM!, SW480 rereplic inconclusive, KB-3-1 cytotox inconclusive
CCN1CCN(C(=O)Nc2cc(Cl)ccc2OC)CC1	MCF10A rereplic 3.7µM
C[C@@H]1COC(=O)[C@H](NC(=O)OCC2c3ccccc3-c3ccccc32)C/C=C\C[C@@H](CC(=O)N(CCO)Cc2ccccc2)C(=O)N1	none
CCOC(=O)c1ccc(NS(=O)(=O)c2cn(C)cn2)cc1	MCF10A rereplic inconclusive
O=C(NCCc1ccc(Cl)cc1)C1CCC(CNc2nc(=S)[nH]c3ccccc23)CC1 (configuration not stated)	KB-V1 cytotox inconclusive, KB-3-1 cytotox inconclusive
COc1ccc(NC(=O)CCc2ccccc2)cc1S(=O)(=O)N1CCCCC1	KB-V1 cytotox 5.2µM, KB-3-1 cytotox inconclusive
